From PubChem BioAssay AID618 (Sanford-Burnham Center for Chemical Genomics, 2007)
The whole screen tested about 87,000 compounds, of which about 540 (0.62%) were called active. The rule behind the calls is not given here. Shown is part of a subset that was picked to be rich in actives. Measured potencies and affinities stand elsewhere.

Assay: inhibitors of MT1-MMP promoter transcription, cell-based, luciferase reporter, luminescence (AID 618);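 note: actives suppress MT1-MMP promoter-driven transcription so potencies describe inhibitors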
Settings: MT1-MMP promoter luciferase reporter cells

Row | Compound | outcome
1 | Cc1cc(NC(=O)c2ccccc2F)n(-c2nc3ccccc3[nH]2)n1 | inactive
2 | c1ccc(-n2ncc3c(N4CCN(c5ccccn5)CC4)nc(N4CCCCC4)nc32)cc1 | inactive
3 | COc1cc(C(=O)Nc2nc3ccccc3[nH]2)cc(OC)c1OC | inactive
4 | COc1ccccc1NC(=O)CSc1nnc(-c2ccccc2)o1 | inactive
5 | CC(C)Cn1c(N)c(S(=O)(=O)c2cccs2)c2nc3ccccc3nc21 | inactive
6 | CCOP(=O)(c1ccccc1Cl)C1(O)CCCCC1 (stereo not given) | inactive
7 | COc1cc(NC(=O)CN(c2ccc(C)cc2)S(=O)(=O)c2c(C)nn(C)c2C)cc(OC)c1 | inactive
8 | O=C(CNC(=O)c1ccc(Br)o1)Nc1cccc(-c2cnc3ccccc3n2)c1 | inactive
9 | Oc1ccc(CN2CCc3ccccc3C2)c2cccnc12 | inactive
10 | O=C1CC(C(=O)Nc2cccc3ccccc23)C2(CCCC2)O1 (stereo not given) | inactive
11 | COC(=O)C1CCN(C(=O)c2ccc(NC(C)=O)cc2)CC1 | inactive
12 | COc1ccc(-c2cn3c(n2)CCC3)cc1 | inactive
13 | COc1ccc(C(=O)Nn2c(SCC(=O)c3ccccc3)nc3ccccc3c2=O)cc1 | inactive
14 | CO/N=C/C(=N\Nc1ccc(OC)cc1)C(=O)c1ccc(OC)cc1 | inactive
15 | c1ccc(Cn2c(Nn3cnnc3)nc3ccccc32)cc1 | inactive
16 | Cn1c(-c2ccc(F)cc2)cnc1SCC(=O)N1CCCCC1 | inactive
17 | c1ccc(-c2nnc(-c3cccc(-c4nnc(-c5ccccc5)o4)c3)o2)cc1 | inactive
18 | Cc1cccc(NC(=O)CN2C(=O)COc3ccc(Cl)cc32)c1 | inactive
19 | Cc1cnc(NC(=O)COc2ccccc2Cl)s1 | active
20 | COc1ccc(-c2noc(CCC(=O)O)n2)cc1 | inactive
21 | CC1CCCc2sc3nc(N4CCN(CCO)CC4)n4ncnc4c3c21 (stereo not given) | inactive
22 | CCOC(=O)c1[nH]c(C)c(C(=O)Nc2ccc(Cl)cc2)c1C | inactive
23 | Cc1ccsc1C(=O)OCc1csc(-c2ccccc2)n1 | active
24 | O=C(O)CCc1nn2cnc3sc4c(c3c2nc1=O)CCCC4 | inactive
25 | COC(=O)N1CC=CC1(C)C(=O)NCC1CC1 (stereo not given) | inactive

Row | Compound | outcome
26 | CCC(=O)Nc1cccc(-c2nc3ccccc3o2)c1 | inactive
27 | Cc1cc2oc(=O)cc(CN3CCC(C)CC3)c2cc1Cl | inactive
28 | Cc1cccc(N2CCN(C(=O)c3ccncc3)CC2)c1C | inactive
29 | CCN(CC)CC(O)COc1ccccc1C(=O)CCc1ccccc1 (stereo not given) | inactive
30 | CN(C)C(=O)CSc1nnc2sc3ccccc3n12 | inactive
31 | CCOC(=O)c1sc2nc3c(cc2c1N)COC(C)(C)C3 | inactive
32 | O=C(CCN1C(=O)c2ccccc2C1=O)Nc1ccccn1 | inactive
33 | COc1ccc(S(=O)(=O)NCC(c2cccnc2)N2CCN(C)CC2)cc1C (stereo not given) | inactive
34 | CCn1c(=O)c2c(nc3n2CC(C)CN3CCc2ccccc2)n(C)c1=O (stereo not given) | inactive
35 | Clc1ccc(-c2nc(-c3ccccn3)no2)cc1Cl | inactive
36 | Cc1cc(NC(=O)CSc2nc3c(sc4ccccc43)c(=O)n2CCc2ccccc2)n[nH]1 | inactive
37 | c1ccc(Nc2ccccc2Nc2ccccn2)nc1 | inactive
38 | COc1ccc(CN2CC(C(=O)NCc3ccc4c(c3)OCO4)CC2=O)cc1 (stereo not given) | inactive
39 | CCC(=O)Nc1ccc2oc(-c3ccccc3Br)nc2c1 | inactive
40 | O=C(Nn1cnnc1)c1cc(-c2ccccn2)nc2ccccc12 | inactive
41 | COc1ccc2[nH]c3c(c2c1)CCn1c-3nc2ccccc2c1=O | active
42 | CCn1cc(C(=O)N2CCc3ccccc3C2)c(=O)c2cc(S(=O)(=O)N3CCCCC3)ccc21 | inactive
43 | COC(=O)c1ccc(Oc2cc(C)nc(-n3nc(C)cc3C)n2)cc1 | active
44 | C=CC(O)(C#CCN(CC)CC)c1ccccc1 (stereo not given) | inactive
45 | COc1ccc(C)cc1S(=O)(=O)N(C)CC(=O)Nc1ccccc1 | inactive
46 | O=C(NCCN1CCN(Cc2ccccc2Cl)CC1)Nc1ccccc1 | inactive
47 | COc1ccccc1NC(=O)CSc1nnc(-c2ccco2)o1 | inactive
48 | CCOC(=O)N1CCC(N2C(=O)c3ccc(C(=O)O)cc3C2=O)CC1 | inactive
49 | CCOC(=O)C(NC(=O)CC(C)C)(Nc1cc(C)on1)C(F)(F)F (stereo not given) | inactive
50 | CC1(C)CC(=O)C2=C(C1)N(CCN1CCOCC1)C1=C(C(=O)CC(C)(C)C1)C2c1cccc(F)c1 | inactive

Row | Compound | outcome
51 | Cc1nc(SCC(=O)NC2CCCC2)[nH]c(=O)c1Cc1ccccc1 | inactive
52 | N#C/C(=C/c1ccc(N2CCOCC2)o1)c1nc2ccccc2[nH]1 | inactive
53 | CCOc1cc(/C=N/n2cnnc2)c(Br)cc1O | active
54 | CC1C(=O)CCN(C(C)(C)C)C1C (stereo not given) | inactive
55 | COc1cc(C(=O)N2CCN(c3cc(Cl)ccc3Cl)CC2)cc(OC)c1OC | active
56 | O=C(O)CNS(=O)(=O)c1cc(Cl)c(Cl)cc1Cl | inactive
57 | CC(C)Nc1ncnc2c1cnn2-c1ccccc1 | inactive
58 | O=C(NC1CC1)c1cc2c(s1)-c1ccccc1OC2 | inactive
59 | CCN(C(=O)Cc1ccc(Br)cc1)C1CCCCC1 | inactive
60 | COc1ccc(C2=NN(CN3C(=O)C(=O)c4ccccc43)C(c3ccc(C)cc3)C2)cc1 (stereo not given) | inactive
61 | CCN1CC=C2C(C#N)=C(N)C(C#N)(C#N)[C@H](c3ccoc3)[C@H]2C1 | inactive
62 | CSc1cc(-c2ccccc2)n(Cc2c(Cl)cccc2Cl)c(=O)c1C#N | active
63 | CCN1CCN(CCNC(=O)CS(=O)(=O)Cc2nc(-c3ccc(C)cc3)oc2C)CC1 | inactive
64 | Cc1cc(C)nc(Sc2ccc3nnc(C(F)(F)C(F)(F)C(F)(F)F)n3n2)n1 | inactive
65 | CCOC(=O)COc1nc(Nc2ccccc2C)nc(N(C)C)n1 | inactive
66 | O=C(c1ccco1)N1CCN=C1SCc1ccc(F)cc1 | inactive
67 | COc1ccc(OC)c(Nc2cc(C)nc3ccccc23)c1 | inactive
68 | c1ccc(-c2noc(-c3ccco3)n2)nc1 | inactive
69 | CC(C)(C)c1ccc(C2(C)NC(=O)N(CC(=O)Nc3ccc4c(c3)OCO4)C2=O)cc1 (stereo not given) | inactive
70 | CCOC(=O)C1CCCn2c1nc1sc3c(c1c2=O)CCCC3 (stereo not given) | inactive
71 | O=C(Nc1ccc(-c2nc3ccccc3o2)cc1)C1CCCO1 (stereo not given) | active
72 | CCOc1ccc2nc(NC(=O)c3cnc(C)cn3)sc2c1 | inactive
73 | O=C(NCCCO)C12CC3CC(CC(C3)C1)C2 | inactive
74 | c1ccc(-c2noc(CSc3nnc(Cc4cccs4)n3-c3ccccc3)n2)cc1 | inactive
75 | Cc1nn(C)cc1C=NCCOCc1ccccc1 | inactive

Row | Compound | outcome
76 | Cc1oc2c(c1C(=O)Nc1cccc(C(=O)O)c1)CCCC2 | inactive
77 | CCN=c1scc(C)n1/N=C/c1ccsc1 | inactive
78 | Cc1cc(C)c(C)c(OCC(=O)NCC2CCCO2)c1 (stereo not given) | inactive
79 | Cc1ccc(-c2nc(NC(=O)CSc3nnc(C)s3)ns2)cc1 | inactive
80 | COc1ccc(-c2nsc3c(N4CCN(S(=O)(=O)c5ccccc5)CC4)ncnc23)cc1 | inactive
81 | COc1ccc(-n2c(Cc3cc(=O)[nH]c(=O)[nH]3)nnc2SCC(=O)N2CCCC2)cc1 | inactive
82 | O=C(c1cccnc1)N1CCCc2ccccc21 | inactive
83 | COc1ccccc1NC(=O)c1ccc(COc2ccccc2OC)o1 | inactive
84 | CC(C)(C)C1CCc2c(sc(NC(=O)CSc3ncn[nH]3)c2C#N)C1 (stereo not given) | inactive
85 | COc1nc(-c2ccc(C)cc2)ccc1-c1noc(-c2ccco2)n1 | inactive
86 | c1ccc(-c2nnc(-c3ccccn3)nn2)nc1 | inactive
87 | Cc1nnc(SCC(=O)Nc2sc3c(c2C#N)CCCC3)[nH]c1=O | inactive
88 | CC(C)(C)c1cc(NCCCn2ccnc2)n2ncc(-c3ccc(Cl)cc3)c2n1 | inactive
89 | c1ccc(COc2ccc(OCCn3cncn3)cc2)cc1 | inactive
90 | COc1cccc(CN2C(=O)c3ccccc3C2C(=O)NCC2CCCO2)c1 (stereo not given) | inactive
91 | Cc1ccc(C)c2[nH]c(=O)c(CCNC(=O)C(C)(C)C)cc12 | inactive
92 | CC(=O)N1c2ccccc2N(Cc2ccc(C)cc2C)C(=O)C1(C)C | active
93 | Cc1ccc(OCC(=O)Nc2cccc(O)c2)cc1C | inactive
94 | Cc1csc2ncc(C(=O)Nc3ccc(C(F)(F)F)cc3)c(=O)n12 | inactive
95 | CCOC(=O)/C(=C/Nc1ccccc1)[N+](=O)[O-] | inactive
96 | Brc1ccc2nc(CSc3ncn[nH]3)cn2c1 | inactive
97 | COc1ccc(NS(=O)(=O)c2cc(C(=O)O)ccc2C)cc1 | inactive
98 | CN(C)c1ccc(-c2nc3ccccc3n2C)cc1 | active
99 | O=C(CCl)N(c1ccc(Cl)cc1)c1c[nH]c2ccccc12 | active
100 | CCCOCCOC(=O)c1[nH]c2c(c1C)C(=O)CC(c1cc(OC)ccc1OC)C2 (stereo not given) | inactive

Row | Compound | outcome
101 | CCOC(=O)CS(=O)(=O)c1nc(-c2ccccc2)cc(C(F)(F)F)n1 | inactive
102 | Cc1ccnc(SCC(=O)N2CCN(c3ccccc3)CC2)n1 | inactive
103 | CCC(=O)NCC(c1cccs1)N1CCOCC1 (stereo not given) | inactive
104 | CCOc1cc(-c2noc(N)c2C(=O)OC)cc(OCC)c1OCC | inactive
105 | Nc1cccc2cnccc12 | inactive
106 | Cc1c(C(=O)N2CCN(S(C)(=O)=O)CC2)oc2ccccc12 | inactive
107 | Cc1ccc(NC(=O)CC(O)(C(F)(F)F)C(F)(F)F)cc1 | inactive
108 | O=C1CN(C(=O)c2ccccc2)c2ccccc2N1 | inactive
109 | CCOC(=O)CSc1nc(-c2ccccc2)cc(C(F)(F)F)n1 | inactive
110 | Cc1csc(NC(=O)CSc2nnc(-c3ccoc3C)o2)n1 | inactive
111 | O=C(NCCc1ccccc1)C1CC(c2ccccc2O)=NO1 (stereo not given) | inactive
112 | COCCNC(=O)C(c1cccs1)N(CCc1ccccc1)C(=O)Cn1nnc2ccccc21 (stereo not given) | inactive
113 | COc1ccc(C2NC3=C(CCC3)C3(C#N)C(OC)(OC)N=C(N)C23C#N)cc1 (stereo not given) | inactive
114 | CCOc1ccccc1C1CC(=O)Nc2cc3c(cc21)OCCO3 (stereo not given) | inactive
115 | O=C(Nc1ccc2c(c1)OCCO2)C1CCCN(c2ncccn2)C1 (stereo not given) | active
116 | c1ccc(N2CCCCC2)c(NC2=NCCC2)c1 | inactive
117 | CCC(=O)N(Cc1ccc(S(N)(=O)=O)cc1)C1CC(=O)N(c2ccc(OC)cc2)C1=O (stereo not given) | inactive
118 | CC(C)NC(=O)c1ccccc1NC(=O)c1ccccc1N(C)S(C)(=O)=O | inactive
119 | FC(F)(F)c1cc(-c2ccco2)nc(-n2nnc3ccccc32)n1 | inactive
120 | COc1ccc(OC)c(NC(=O)C2CCCN2C(=O)OCc2ccccc2)c1 (stereo not given) | inactive
121 | CC(C)Oc1ccccc1C1CC(=O)Nc2cc3c(cc21)OCO3 (stereo not given) | active
122 | C/C=C/c1ccc(OCCCNC)c(OC)c1 | inactive
123 | COC(=O)CNC(=O)[C@@]1(C)C=C[C@@H](Cc2ccccc2)N1C(=O)OC | active
124 | CC(C)(C)Nc1nc(NCc2cccnc2)nc(N2CCOCC2)n1 | inactive
125 | Cc1cc(C)c(S(=O)(=O)N2CCC(C(=O)NCc3ccco3)CC2)c(C)c1 | inactive
